Test systems include NCI-H23 lung; NCI-H226 lung; NCI-H322M lung; HOP-62 NSCLC; NCI-H460 lung; HOP-92 NSCLC; NCI-H522 lung; A549/ATCC NSCLC; 786-0 renal; COLO 205 colon; DU-145 prostate; K-562 leukemia; MALME-3M melanoma; MDA-MB-231 breast; RXF 393 renal; SF-268 CNS; SF-295 CNS; SF-539 CNS; UACC-257 melanoma; M14 melanoma.
What all share (experiment): NCI-60 one-dose screen, 48 h (100 = growth as untreated, 0 = no growth, -100 = all killed)
Common to all, as to details: 10 µM unless noted

Compounds without any hit were thinned out: in the full panel of roughly 83,000, 20% have a hit.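 How to read the values: 0–100, growth inhibition (40 = 60% inhibited); 0, no net growth; -100 to 0, cell death (-40 = 40% of starting cells died; -100 = all dead).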 Unmarked numbers belong to inactive results. The source made the active and inactive calls. Rule for the calls: active = growth percent below 10; inactive = the rest.

As to `C#CCOc1ccc(C2=NN(CCCC)C3N=C(Cl)c4ncn(CCCC)c4N23)cc1OCC#C` (stereo not given), the growth was 86.9% in the assay on NCI-H23 lung; 90.5% with NCI-H226 lung; 88.8% in the assay with NCI-H322M lung; 90.4% in the assay on HOP-62 NSCLC; 88.6% in the assay with NCI-H460 lung; 73.6% in the assay with HOP-92 NSCLC. Besides, the growth was 74.7% in the assay with NCI-H522 lung; 80.3% in the assay with A549/ATCC NSCLC; 102% in the assay with 786-0 renal; 103% with COLO 205 colon; 94.1% in the assay with DU-145 prostate; 71.2% in the assay on K-562 leukemia. Moreover, the growth in the assay with MALME-3M melanoma was 107%; in the assay with MDA-MB-231 breast, 91.7%; in the assay with RXF 393 renal, 76.1%; in the assay with SF-268 CNS, 90.1%; with SF-295 CNS, 88.4%; in the assay on SF-539 CNS, 101%. The growth in the assay with UACC-257 melanoma was 85.7%; with M14 melanoma it was 92.2%.

On to `COc1ccc(NC(=O)c2ccc(NC3=C(c4ccc(Cl)cc4)C(=O)NC3=O)cc2)cc1`, for which the growth was 85.3% with NCI-H23 lung; 84.4% with NCI-H226 lung; 85.2% with NCI-H322M lung; 80.8% in the assay with HOP-62 NSCLC; 90.6% in the assay with NCI-H460 lung; 102% with HOP-92 NSCLC. Moreover, the growth in the assay with NCI-H522 lung is 45.2%; in the assay on A549/ATCC NSCLC, 71.2%; with 786-0 renal, 89.1%; in the assay on COLO 205 colon, 86.3%; in the assay with DU-145 prostate, 91.4%; in the assay with K-562 leukemia, 79%. Moreover, the growth was 86.9% in the assay with MALME-3M melanoma; 84.8% in the assay with MDA-MB-231 breast; 84.4% in the assay with RXF 393 renal; 83.8% in the assay on SF-268 CNS; 86.8% in the assay with SF-295 CNS; 92.4% in the assay with SF-539 CNS. Also, the growth was 85.9% with UACC-257 melanoma and 102% in the assay with M14 melanoma.

Take `COc1ccc(-c2cc(-c3ccc(Nc4nc(Nc5ccc(Cl)cc5)nc(Nc5ccc(Cl)cc5)n4)cc3)no2)cc1`: the growth in the assay on NCI-H23 lung was 66.5%; in the assay with NCI-H226 lung, 110%; in the assay with NCI-H322M lung, 79.5%; in the assay with HOP-62 NSCLC, 100%; with NCI-H460 lung, 74.8%; with HOP-92 NSCLC, -28.6% (active). In addition, the growth was 84.5% in the assay on NCI-H522 lung; 62.5% in the assay with A549/ATCC NSCLC; 80.6% with 786-0 renal; 79.5% in the assay with COLO 205 colon; 91.3% with DU-145 prostate; 69.9% in the assay on K-562 leukemia. In addition, the growth in the assay on MALME-3M melanoma was 104%; in the assay with MDA-MB-231 breast, 82.1%; in the assay with RXF 393 renal it was -8.53% (active); in the assay on SF-268 CNS, 72.9%; in the assay with SF-295 CNS, 73%; with SF-539 CNS, 86.1%. Further, the growth was 105% with UACC-257 melanoma and 86.7% with M14 melanoma.

On to `CN(Cc1ccccc1)c1nc(Cl)c(C2CC(c3ccc(Cl)cc3)=NN2c2cc(Cl)cc(Cl)c2)s1` (stereo not given), for which the growth in the assay with NCI-H23 lung was 94.3%; in the assay with NCI-H226 lung it was 102%; in the assay with NCI-H322M lung it was 102%; with HOP-62 NSCLC, 91.6%; with NCI-H460 lung, 106%; in the assay with HOP-92 NSCLC, 91.6%. Besides, the growth is 91.3% in the assay on NCI-H522 lung; 95% with A549/ATCC NSCLC; 93.8% in the assay with 786-0 renal; 105% in the assay with COLO 205 colon; 109% in the assay with DU-145 prostate; 87% with K-562 leukemia. Besides, the growth in the assay with MALME-3M melanoma is 97.3%; in the assay on MDA-MB-231 breast, 110%; in the assay on RXF 393 renal, 104%; with SF-268 CNS it was 100%; with SF-295 CNS, 95.3%; in the assay on SF-539 CNS, 106%. The growth with UACC-257 melanoma was 110%; in the assay with M14 melanoma it was 96.1%.

As to `CC(C)(C)c1ccc(C(=O)Nc2sc3c(c2C#N)CCC(=O)C3)cc1`, the growth was 5.23% (active) in the assay with NCI-H23 lung; 15.4% with NCI-H226 lung; 86.6% in the assay with NCI-H322M lung; 49.7% in the assay on HOP-62 NSCLC; 1.59% (active) with NCI-H460 lung; -25% (active) in the assay with HOP-92 NSCLC. Also, the growth in the assay on NCI-H522 lung was -22.9% (active); with A549/ATCC NSCLC it was 14.4%; in the assay with 786-0 renal, 17.6%; in the assay on COLO 205 colon, -61.8% (active); in the assay on DU-145 prostate, 64.2%; in the assay on K-562 leukemia it was 9.48% (active). Besides, the growth in the assay on MALME-3M melanoma was -18.6% (active); in the assay on MDA-MB-231 breast it was -5.45% (active); in the assay with RXF 393 renal, -29.9% (active); in the assay on SF-268 CNS, 22.4%; in the assay with SF-295 CNS it was 10.3%; with SF-539 CNS, -35.6% (active). Further, the growth in the assay with UACC-257 melanoma is 19.8%; in the assay with M14 melanoma it was 8.73% (active).

`CC(C)C(=O)Nc1ncc(C(=O)NCCN(Cc2ccccc2)C(=O)c2ccc(S(=O)(=O)Nc3ccccc3)cc2)s1`: the growth is 97.3% in the assay on NCI-H23 lung; 98% with NCI-H226 lung; 98.9% in the assay with NCI-H322M lung; 94.3% in the assay with HOP-62 NSCLC; 99.8% in the assay with NCI-H460 lung; 106% in the assay on HOP-92 NSCLC. The growth in the assay with NCI-H522 lung was 83.6%; in the assay on A549/ATCC NSCLC, 103%; in the assay with 786-0 renal it was 96.6%; in the assay with COLO 205 colon, 118%; in the assay with DU-145 prostate it was 109%; in the assay with K-562 leukemia, 98.4%. Also, the growth is 111% with MALME-3M melanoma; 96.5% in the assay on MDA-MB-231 breast; 95% in the assay on RXF 393 renal; 89.5% in the assay on SF-268 CNS; 100% in the assay with SF-295 CNS; 89.3% in the assay with SF-539 CNS. For the same compound, the growth in the assay on UACC-257 melanoma was 105%; with M14 melanoma, 101%.

For the origin of these results see PubChem BioAssay (NCI).
